The record followed here is PubChem BioAssay.

Experiment [1] is described as follows: inhibitors of TNFa-induced NFkB p65 translocation, primary screen, imaging, HUVEC, MLSMR starter and 10KST1 sets (AID 438;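 active = inhibition above 20% together with a positive visual image hit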;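 also: compound added about 3h40 before a 20 min TNFalpha stimulation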;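 as to inhibition: signal is the nuclear over cytoplasmic p65 intensity ratio per well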). The note with it: HUVEC TNFa-induced p65 nuclear translocation; cell count: measured here: nuclei count (cytotoxicity indicator), at 2.08 µM; inhibition: at 2 µM, stronger effect = higher value, 0% TNFa-plus-vehicle, 100% no-TNFa wells.
Experiment [2] in a line: inhibitors of mutant huntingtin aggregation, primary screen, imaging, exon1htt(103Q)mCFP cells, high-content imaging (AID 483;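 active = visual image review flags a hit and inhibition of aggregation exceeds 20%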;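 also: compound exposure lasted 3 days before fixation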;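 as to nuclei count: percent of the per-plate median nuclei count of sample wells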). The following applies: exon1htt(103Q)mCFP cell line, aggregate imaging, at 2 µM; inhibition of aggregation: stronger effect = higher value; nuclei count: measured here: cell count, toxicity.
Experiment [3] is described as follows: inhibitors of E-selectin induction by TNFa, primary screen, imaging, HUVEC, immunofluorescence, MLSMR starter and 10KST1 sets (AID 487;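 active = visually confirmed hit in the image check and inhibition above 20%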;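 as to inhibition: signal is fraction of cell area covered by stained E-selectin grains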;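 as to nuclei count: 100% = median nuclei count of all wells on the same plate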). The note with it: HUVEC TNFalpha-induced E-selectin immunofluorescence imaging, at 2 µM; inhibition: stronger effect = higher value; nuclei count: measured here: cell number, toxicity.
Experiment [4] can be described thus: DUSP6 inhibitors restoring Erk phosphorylation by chemical complementation, primary imaging in DUSP6-transfected HeLa (AID 609;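 active = compounds giving at least 50% inhibition in the cell-based MKP-3 phosphatase rescue imaging test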;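 as to inhibition: phospho-Erk level distribution per well compared with pooled transfected vehicle control wells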). The following applies: HeLa MKP-3 transfected, phospho-Erk imaging KS statistic, at 10 µM, cells stimulated with TPA for 15 min.
Experiment [5] has as its target Dual specificity protein phosphatase 6 (Homo sapiens) (UniProt Q16828). The experiment is described as above. The note with it: HeLa MKP-3 transfected, phospho-Erk imaging KS statistic; at 10 µM; stronger effect = higher value; cells stimulated with TPA for 15 min.
The target in experiment [6] is Voltage-gated potassium channel subunit beta-2 (Rattus norvegicus) (UniProt P62483). Put plainly: KvBeta enzyme negative modulators, primary screen, biochemical, NADPH fluorescence (AID 622;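 active = fluorescence slope higher than the sample average by over 3 SD, cut at about -0.22 in these data, passing the limit was not always enough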;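 also: slope of raw intensity against log time taken from 70 to 1610 s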). The following applies: recombinant KvBeta, 4-cyanobenzaldehyde reduction, at 10 µM, stronger effect = higher value.
Voltage-gated potassium channel subunit beta-2 (Rattus norvegicus), sequence (P62483 whole entry, looked up): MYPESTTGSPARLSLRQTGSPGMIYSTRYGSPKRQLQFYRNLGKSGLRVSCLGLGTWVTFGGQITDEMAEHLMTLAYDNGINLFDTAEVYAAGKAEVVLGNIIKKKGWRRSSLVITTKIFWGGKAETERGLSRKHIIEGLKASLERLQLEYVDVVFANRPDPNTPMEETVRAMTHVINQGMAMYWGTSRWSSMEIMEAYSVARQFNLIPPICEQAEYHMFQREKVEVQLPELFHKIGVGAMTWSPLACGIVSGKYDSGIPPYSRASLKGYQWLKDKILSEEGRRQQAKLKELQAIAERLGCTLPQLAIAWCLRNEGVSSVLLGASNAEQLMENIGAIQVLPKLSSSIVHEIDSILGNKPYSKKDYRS
The target is the same in experiment [7]. The experiment can be described thus: KvBeta positive modulators, primary screen, biochemical, NADPH fluorescence (AID 623;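 active = NADPH fluorescence slope more negative than the mean of all samples by about 3 SD, 99.7% confidence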;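 also: fluorescence intensity change per second fitted from 20 to 320 s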). The note with it: Recombinant KvBeta, NADPH fluorescence decrease slope, 10 min; at 10 µM; stronger effect = lower value.
Experiment [8] concerns the target Alpha-2C adrenergic receptor (Homo sapiens) (UniProt P18825). Put plainly: modulators of alpha2C/GIRK thallium flux, primary screen, cell-based, HEK293 alpha2C/GIRK1/2 (AID 624;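 active = fluorescence slope after compound addition differing from the mean of all screened samples at 99.7% confidence, in either direction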;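 also: slope of fluorescence ratio to pre-addition baseline per second over 15 to 24 s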). The note with it: thallium flux BTC fluorescence, at 10 µM, actives lie on both sides.
Experiment [9] in a line: inhibitors of larval lipid processing in zebrafish, primary screen, whole organism, PED6 fluorescence, gall bladder and intestine (AID 686;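 active = a full or partial loss of lipid-probe fluorescence in the fish gall bladder, intestine or both, judged by eye; inactive = no fluorescence loss, or compound toxic to the fish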;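 also: larvae 5 to 7 days old with five fish per well; signal comes from phospholipase A2 cleavage of quenched PED6 carried via bile; overnight exposure to compound and PED6 before scoring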). The following applies: Zebrafish larvae PED6 lipid processing, fluorescence scoring; screened at 20 µM (by protocol).
Experiment [10] is described as follows: inhibitors of Chlamydomonas gravitaxis, primary screen, whole organism, Chlamydomonas reinhardtii, WT vs cilia-less mutant, absorbance, 96-well (AID 463189).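 Also: 0% = wild type cc124 cells in DMSO and 100% = ciliumless bld1 mutant cells.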 The note with it: OD600 absorbance, 2 days, at 10 µM, stronger effect = higher value.
Experiment [11] can be described thus: inhibitors of Sendai virus-induced IRF3 signaling, primary screen, TLR/RLR signaling modifier project, cell-based, Sendai virus stimulus, luciferase, 10K MLSCN set (AID 602276;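 active = inhibition at or above 50% at 10 µM; inactive = inhibition below 50%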;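 also: firefly luciferase from ISG56 promoter only with Renilla not read in this screen; 0% = Sendai virus plus DMSO and 100% = medium plus DMSO without virus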). The note with it: HEK293 RL24 IRF3 luciferase reporter, at 10 µM, stronger effect = higher value. For orientation: Reporter assays use an easily measured gene product as a stand-in for the process of interest.

Experiment [12] is described as follows: inhibitors of poly I:C-induced TLR3 signaling, primary screen, cell-based, poly I:C stimulus, luciferase, 10K MLSCN set (AID 602277;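 active = inhibition of the reporter signal at or above 50%; inactive = inhibition below 50%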). The note with it: HEK293-TLR3 RL24 IRF3 luciferase reporter, at 10 µM, stronger effect = higher value.
The mark [13] stands for this setting: measured here: cell density z-score.
[14] abbreviates: measured here: nuclear c-Myc green intensity z-score.
Setting [15] is: measured here: nuclear pErk red intensity z-score, stronger effect = higher value.

“And” between values parts separate entries of the source, which are not always exact repeats. Equal entries are not always repeated. The source made the active and inactive calls.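 The calls were made as follows, unless noted: active = inhibition at or above 50% relative to wild type and mutant plate controls; inactive = inhibition below 50%.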

Alpha-2C adrenergic receptor (Homo sapiens), sequence (P18825 whole entry, looked up): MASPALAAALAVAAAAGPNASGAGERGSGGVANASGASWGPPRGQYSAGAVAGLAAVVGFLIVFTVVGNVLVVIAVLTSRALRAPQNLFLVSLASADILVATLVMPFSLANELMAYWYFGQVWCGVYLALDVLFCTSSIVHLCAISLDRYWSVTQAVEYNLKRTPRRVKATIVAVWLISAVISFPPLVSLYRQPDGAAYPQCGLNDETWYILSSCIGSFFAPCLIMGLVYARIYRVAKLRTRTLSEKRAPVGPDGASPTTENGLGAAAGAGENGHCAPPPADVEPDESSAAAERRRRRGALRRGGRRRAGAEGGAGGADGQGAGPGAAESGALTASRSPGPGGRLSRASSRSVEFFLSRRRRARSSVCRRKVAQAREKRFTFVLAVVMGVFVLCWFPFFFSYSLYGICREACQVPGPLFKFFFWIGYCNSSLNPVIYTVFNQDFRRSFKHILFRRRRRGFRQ
Dual specificity protein phosphatase 6 (Homo sapiens), sequence (Q16828 whole entry, looked up): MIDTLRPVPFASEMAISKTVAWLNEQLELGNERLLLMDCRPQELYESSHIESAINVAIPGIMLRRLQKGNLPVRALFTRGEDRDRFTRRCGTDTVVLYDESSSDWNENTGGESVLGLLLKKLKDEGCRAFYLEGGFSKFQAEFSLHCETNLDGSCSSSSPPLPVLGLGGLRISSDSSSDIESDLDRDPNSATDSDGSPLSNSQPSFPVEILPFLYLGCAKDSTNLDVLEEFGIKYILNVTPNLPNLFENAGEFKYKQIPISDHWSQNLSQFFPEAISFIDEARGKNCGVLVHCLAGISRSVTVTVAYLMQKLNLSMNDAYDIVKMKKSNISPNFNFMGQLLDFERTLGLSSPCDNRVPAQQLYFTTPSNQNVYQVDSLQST

A word on the inhibition: it is the drop in the measured response relative to a control, in per cent. Take `Cc1noc(COc2ccccc2OCC(O)CNC(C)(C)C)n1` (stereo not given): the cell count in [1] is 623. Further, the inhibition in experiment [1] is -11.7% (inactive); in experiment [3], -52.1% (inactive); in experiment [5], -16.8% (inactive); in experiment [10] it was -3.71% (inactive); in experiment [11], 16.2% (inactive); in [12], 99.7% (active). Moreover, in experiment [2], the inhibition of aggregation was 16.2% (inactive). In addition, the nuclei count turned out to be 89.4% in [2] and 128% in experiment [3]. Besides, the figures for the z-score in [4] (setting [13]), in [4] (setting [14]) and in experiment [4] (setting [15]) were -0.283, 1.24 and 2.27, respectively. Further, the fluorescence slope in experiment [6] is -0.496 (inactive). Besides, the NADPH fluorescence slope in experiment [7] is -2.4e-05 (inactive). Also, the slope in experiment [8] is 0.0046 (inactive). The molecule was classed as inactive in experiment [9].
With `CCn1cc(C(=O)O)c(=O)c2cc(F)c(N3CCNCC3)cc21`, in experiment [1], the cell count amounted to 576. Moreover, the inhibition in experiment [1] was -6.9% (inactive); in experiment [3] it was -31% (inactive); in experiment [5], -6.41% (inactive); in experiment [10], -5.87% (inactive); in [11] it was -0.442% (inactive); in experiment [12], 10.8% (inactive). Also, the inhibition of aggregation in experiment [2] is 13% (inactive). Besides, the nuclei count was determined as 87.7% in [2] and 108% in experiment [3]. Besides, the z-score was 0.515 in experiment [4] (setting [13]), -1.04 in experiment [4] (setting [14]) and 1.05 in experiment [4] (setting [15]). Moreover, the fluorescence slope in [6] is -0.472 (inactive). The NADPH fluorescence slope in experiment [7] is 1.5e-05 (inactive). The slope in [8] is 0.00555 (inactive). Moreover, the call in experiment [9] was inactive.
Regarding `CN(C)C(=O)Oc1cccc([N+](C)(C)C)c1`, the cell count in experiment [1] was 531 and 586. In addition, the inhibition in experiment [1] is -9.9% (inactive) and -7.8% (inactive); in experiment [3], -9.8% (inactive) and -52% (inactive); in [5], 17.3% (inactive) and -0.493% (inactive); in experiment [10], -1.35% (inactive) and 24.7% (inactive) and 16% (inactive); in experiment [11] it was 14.9% (inactive) and 3.46% (inactive); in [12], 31.8% (inactive) and 16.1% (inactive). The inhibition of aggregation in experiment [2] was 17.2% (inactive) and -13.6% (inactive). The nuclei count in [2] is 74.9% and 106%; in experiment [3] it was 104% and 142%. In addition, the z-score is 0.51 and -0.93 in experiment [4] (setting [13]); 1.04 and 0.599 in experiment [4] (setting [14]); 0.404 and -0.0753 in experiment [4] (setting [15]). Also, the fluorescence slope in [6] was -0.425 (inactive) and -0.463 (inactive). For the same molecule, in [7], the NADPH fluorescence slope is -3.3e-06 (inactive) and -0.000178 (inactive). For the same molecule, in [8], the slope was 0.00518 (inactive) and 0.00527 (inactive). For the same molecule, the outcome in experiment [9] was inactive.
For `COc1cccc(-c2nnc3sc(-c4ccc(C)cc4)nn23)c1`, the cell count in experiment [1] came to 634. In addition, the inhibition in experiment [1] is 3.3% (inactive); in experiment [3] it was -24.2% (inactive); in experiment [5] it was -4.27% (inactive); in experiment [10] it was 5.03% (inactive); in experiment [11] it was 2.84% (inactive); in experiment [12], 34.9% (inactive). Also, in experiment [2], the inhibition of aggregation was 11.6% (inactive). In addition, the figures for the nuclei count in [2] and in [3] were 77.9% and 121%, respectively. For the same molecule, the results for the z-score in experiment [4] (setting [13]), in [4] (setting [14]) and in [4] (setting [15]) were -0.746, -0.965 and 1.01, respectively. In [6], the fluorescence slope is -0.414 (inactive). Moreover, in [7], the NADPH fluorescence slope is -0.000137 (inactive). For the same molecule, the slope in experiment [8] was 0.00537 (inactive). Besides, the call in experiment [9] was inactive.
`Nc1ccc2cn[nH]c2c1`: the cell count in experiment [1] stood at 616. In addition, the inhibition was 0.3% (inactive) in experiment [1]; -58.4% (inactive) in experiment [3]; 5.79% (inactive) in experiment [5]; -10.8% (inactive) in [10]; 3.56% (inactive) in experiment [11]; 33% (inactive) in experiment [12]. The inhibition of aggregation in experiment [2] was 9% (inactive). The results for the nuclei count in [2] and in experiment [3] were 94.8% and 123%, respectively. For the same molecule, the z-score in experiment [4] (setting [13]) was -0.59; in [4] (setting [14]) it was 0.481; in [4] (setting [15]), -0.693. The fluorescence slope in [6] is -0.531 (inactive). For the same molecule, the NADPH fluorescence slope in [7] was -2.3e-05 (inactive). Moreover, in experiment [8], the slope is 0.00412 (inactive). The outcome in experiment [9] was inactive.
